In PubChem BioAssay AID1159580 (chemical genetic matrix, 2015):
Where “and” joins values, the source holds several entries; their conditions need not be identical. Equal values may be shown once. The whole screen tested about 5,500 compounds, of which about 2,000 (36%) were called active. Roughly 18% stayed inconclusive and do not appear here. Rule as the data show it: active = normalized growth mostly below about 0.91 (no sharp cut-off); inconclusive = no clear call, values can overlap the other calls; inactive = mostly above about 0.92. This is one part of the list.

Assay: chemical genetic growth profiling, strain panel (AID 1159580);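 also: tested at 20 µM; growth read once vehicle control cultures reached saturation at 30 °C; 1 = growth at the plate median or of vehicle wells; lower values mean less growth of the strain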
Details: S. cerevisiae deletion strains, growth OD

Measured: normalized growth

CO[C@@H]1[C@@H](O[C@@H]2O[C@H](C)[C@@H](O[C@H]3C[C@@](C)(O)[C@H](O)[C@H](C)O3)[C@H](N(C)C)[C@H]2O)[C@@H](CC=O)C[C@@H](C)[C@@H](O[C@H]2CC[C@H](N(C)C)[C@@H](C)O2)/C=C/C=C/C[C@H](C)OC(=O)C[C@H]1O
inactive: locus YAL021C, strain ccr4, hits give low values 1.02 | locus YAL026C, strain drs2, hits give low values 1.01 | locus YAL030W, strain snc1, hits give low values 0.997 | locus YBL061C, strain skt5, hits give low values 1.02 | locus YBR009C, strain hhf1, hits give low values 1.01 | locus YBR021W, strain FUR4, hits give low values 1.03 | locus YBR023C, strain chs3, hits give low values 1.01 | locus YBR171W, strain sec66, hits give low values 1.02 | locus YBR229C, strain ROT2, hits give low values 1.02 | locus YBR231C, strain swc5, hits give low values 1.02 | locus YBR279W, strain paf1, hits give low values 1.03 | locus YCL011C, strain gbp2, hits give low values 1.01 | locus YCL016C, strain dcc1, hits give low values 1.01 | locus YCL029C, strain bik1, hits give low values 1 | locus YCL061C, strain MRC1, hits give low values 1.01 | locus YCL069W, strain vba3, hits give low values 1.01 | locus YCR088W, strain abp1, hits give low values 1.02 | locus YDL005C, strain med2, hits give low values 1.01 | locus YDL035C, strain GPR1, hits give low values 1 | locus YDL040C, strain nat1, hits give low values 1.02 | locus YDL074C, strain BRE1, hits give low values 1.04 | locus YDL101C, strain DUN1, hits give low values 1.01 | locus YDL185W, strain tfp1, hits give low values 0.976 | locus YDL192W, strain arf1, hits give low values 0.998 | locus YDR001C, strain nth1, hits give low values 1.01 | locus YDR069C, strain doa4, hits give low values 1 | locus YDR101C, strain arx1, hits give low values 1.02 | locus YDR137W, strain rgp1, hits give low values 1.02 | locus YDR150W, strain NUM1, hits give low values 1.02 | locus YDR159W, strain sac3, hits give low values 1.01 | locus YDR162C, strain NBP2, hits give low values 1.01 | locus YDR195W, strain ref2 1 | locus YDR297W, strain sur2, hits give low values 1.01 | locus YDR318W, strain mcm21, hits give low values 0.996 | locus YDR334W, strain swr1, hits give low values 1.03 | locus YDR335W, strain msn5, hits give low values 1.01 | locus YDR388W, hits give low values 1 | locus YDR392W, strain spt3, hits give low values 1.02 | locus YDR502C, strain sam2, hits give low values 0.989 | locus YEL003W, strain gim4, hits give low values 1.01 | locus YEL037C, strain rad23, hits give low values 1.01 | locus YEL061C, strain CIN8 (second series), hits give low values 1.01 | locus YEL061C, strain CIN8, hits give low values 1.01 | locus YER015W, strain faa2, hits give low values 1 | locus YER016W, strain bim1, hits give low values 1.01 | locus YER110C, hits give low values 0.967 | locus YER111C, strain swi4, hits give low values 1.01 | locus YER155C, strain BEM2 (second series), hits give low values 1.02 | locus YER155C, strain BEM2, hits give low values 1.01 | locus YER167W, strain BCK2, hits give low values 1.02 | locus YFR010W, strain ubp6, hits give low values 1.02 | locus YGL078C, strain dbp3, hits give low values 0.982 | locus YGL086W, strain mad1, hits give low values 0.994 | locus YGL167C, strain pmr1, hits give low values 1.01 | locus YGL173C, strain kem1, hits give low values 1.01 | locus YGL227W, strain vid30, hits give low values 1.02 | locus YGL240W, strain doc1, hits give low values 0.999 | locus YGL248W, strain PDE1, hits give low values 1.02 | locus YGL253W, strain hxk2, hits give low values 1.01 | locus YGR078C, strain PAC10, hits give low values 1.01 | locus YGR135W, strain pre9, hits give low values 0.955 | locus YGR229C, strain SMI1, hits give low values 1.03 | locus YGR252W, strain gcn5, hits give low values 0.95 | locus YHR013C, strain ard1, hits give low values 1.03 | locus YHR027C, strain rpn1, hits give low values 1.01 | locus YHR030C, strain SLT2, hits give low values 1.02 and 0.972 | locus YHR079C, strain IRE1 (second series), hits give low values 1 | locus YHR079C, strain IRE1, hits give low values 0.961 | locus YHR094C, strain hxt1, hits give low values 1 | locus YHR129C, strain ARP1, hits give low values 1.02 | locus YHR142W, strain chs7, hits give low values 1 | locus YHR200W, strain rpn10, hits give low values 0.984 | locus YIL066C, strain RNR3, hits give low values 1.03 | locus YIL073C, strain SPO22, hits give low values 0.928 | locus YIL125W, strain kgd1, hits give low values 0.997 | locus YIR030C, strain dcg1, hits give low values 1 | locus YJL092W, strain hpr5, hits give low values 1.01 | locus YJL095W, strain BCK1 (second series), hits give low values 1.01 | locus YJL095W, strain BCK1, hits give low values 1.01 and 0.969 | locus YJL115W, strain asf1, hits give low values 1.02 | locus YJL129C, strain trk1, hits give low values 1 | locus YJL134W, strain LCB3, hits give low values 1.01 | locus YJL154C, strain vps35, hits give low values 1.02 | locus YJL164C, strain tpk1, hits give low values 1 | locus YJL166W, strain qcr8, hits give low values 1.02 | locus YJL168C, strain set2, hits give low values 0.979 | locus YJL187C, strain SWE1 (second series), hits give low values 1.02 | locus YJL187C, strain SWE1, hits give low values 1.01 | locus YJR043C, strain POL32, hits give low values 1 | locus YJR066W, strain TOR1, hits give low values 0.922 | locus YJR075W, strain HOC1, hits give low values 0.991 | locus YKL009W, strain mrt4, hits give low values 0.969 | locus YKL068W, hits give low values 1.02 | locus YKL085W, strain MDH1 (second series), hits give low values 1.01 | locus YKL085W, strain MDH1, hits give low values 1.01 | locus YKL160W, strain elf1, hits give low values 1.02 | locus YKR001C, strain vps1, hits give low values 0.982 | locus YKR026C, strain gcn3, hits give low values 1.02 | locus YKR091W, strain srl3, hits give low values 1.01 | locus YLL001W, strain dnm1, hits give low values 1.01 | locus YLL026W, hits give low values 1.01 | locus YLL041C, strain sdh2, hits give low values 1.01 | locus YLR027C, strain aat2, hits give low values 1.01 | locus YLR039C, strain RIC1, hits give low values 0.943 | locus YLR058C, strain SHM2, hits give low values 1.02 | locus YLR102C, strain apc9, hits give low values 0.997 | locus YLR113W, strain HOG1, hits give low values 0.965 | locus YLR221C, strain rsa3, hits give low values 1 | locus YLR258W, strain gsy2, hits give low values 1.01 | locus YLR262C, strain YPT6 (second series), hits give low values 1.02 | locus YLR262C, strain YPT6, hits give low values 0.989 | locus YLR268W, strain sec22, hits give low values 0.996 | locus YLR320W, strain mms22, hits give low values 1.02 | locus YLR330W, strain CHS5, hits give low values 1.01 | locus YLR342W, strain FKS1 (second series), hits give low values 0.999 | locus YLR342W, strain FKS1, hits give low values 1.02 | locus YLR357W, strain rsc2, hits give low values 1.02 | locus YLR370C, strain arc18, hits give low values 1.01 | locus YLR371W, strain rom2, hits give low values 1 | locus YLR384C, strain iki3, hits give low values 1.03 | locus YLR418C, strain cdc73, hits give low values 0.967 | locus YML016C, strain PPZ1, hits give low values 1.01 | locus YML032C, strain rad52, hits give low values 0.955 | locus YML120C, strain ndi1, hits give low values 1.01 | locus YML124C, strain tub3, hits give low values 1 | locus YMR058W, strain fet3, hits give low values 1.02 | locus YMR078C, strain ctf18, hits give low values 0.993 | locus YMR125W, strain sto1, hits give low values 1.01 | locus YMR129W, hits give low values 1.02 | locus YMR205C, strain PFK2, hits give low values 1.03 | locus YMR223W, strain ubp8, hits give low values 0.975 | locus YMR231W, strain pep5, hits give low values 1 | locus YMR263W, strain SAP30, hits give low values 1.01 | locus YMR307W, strain GAS1, hits give low values 0.959 | locus YNL067W, strain RPL9B, hits give low values 1.01 | locus YNL071W, strain lat1, hits give low values 1 | locus YNL153C, strain GIM3, hits give low values 1.01 | locus YNL183C, strain NPR1, hits give low values 0.921 | locus YNL209W, strain ssb2, hits give low values 1.02 | locus YNL233W, strain BNI4, hits give low values 1 | locus YNL248C, strain rpa49, hits give low values 1.01 | locus YNL250W, strain rad50, hits give low values 0.989 | locus YNL271C, strain bni1, hits give low values 1 | locus YNL298W, strain CLA4, hits give low values 0.997 | locus YNL307C, strain MCK1, hits give low values 0.993 | locus YNL322C, strain KRE1 (second series), hits give low values 1.01 | locus YNL322C, strain KRE1, hits give low values 1.02 | locus YNR049C, strain mso1, hits give low values 1.02 | locus YNR052C, strain pop2, hits give low values 0.996 | locus YOL012C, strain htz1 0.441 | locus YOL147C, strain pex11, hits give low values 0.991 | locus YOR001W, strain rrp6, hits give low values 0.998 | locus YOR061W, strain CKA2, hits give low values 1.01 | locus YOR069W, strain VPS5, hits give low values 1.01 | locus YOR070C, strain gyp1, hits give low values 1.01 | locus YOR080W, strain dia2, hits give low values 1.01 | locus YOR083W, strain WHI5, hits give low values 1.02 | locus YOR106W, strain vam3, hits give low values 1.03 | locus YOR136W, strain idh2, hits give low values 1 | locus YOR144C, strain elg1, hits give low values 0.992 | locus YOR184W, strain ser1, hits give low values 0.967 | locus YOR231W, strain MKK1, hits give low values 0.973 | locus YOR265W, strain rbl2, hits give low values 1.01 | locus YOR270C, strain vph1, hits give low values 0.997 | locus YOR290C, strain snf2, hits give low values 1 | locus YOR316C, strain cot1, hits give low values 1.01 | locus YPL051W, strain arl3, hits give low values 1.01 | locus YPL055C, strain LGE1, hits give low values 1.03 | locus YPL078C, strain atp4, hits give low values 1.01 | locus YPL106C, strain sse1, hits give low values 1.04 | locus YPL240C, strain hsp82, hits give low values 1.01 | locus YPL256C, strain CLN2, hits give low values 1 | locus YPR119W, strain clb2, hits give low values 0.994 | locus YPR141C, strain kar3, hits give low values 1.02 | locus YPR163C, strain tif3, hits give low values 1.01 | locus YPR167C, strain met16, hits give low values 1 | strain wtn01, hits give low values 0.989
